Data published in PubChem BioAssay AID1159580 (chemical genetic matrix, 2015).
Where “and” joins values, the source holds several entries; their conditions need not be identical. Equal values may be shown once. The whole screen tested about 5,500 compounds, of which about 2,000 (36%) were called active. About 18% were inconclusive and are not listed. Cut-off read from the data, not from the text of the source: active = normalized growth mostly below about 0.91 (no sharp cut-off); inconclusive = no clear call, values can overlap the other calls; inactive = mostly above about 0.92. Some of the results follow.

Assay: chemical genetic growth profiling, strain panel (AID 1159580);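 note: tested at 20 µM; growth read once vehicle control cultures reached saturation at 30 °C; 1 = growth at the plate median or of vehicle wells; lower values mean less growth of the strain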
Details: growth OD

Measured: normalized growth

C#CCN(C)Cc1ccccc1
inactive: S. cerevisiae deletion strains, locus YJR075W, strain HOC1, active compounds read low 0.991 | S. cerevisiae deletion strains, locus YKL009W, strain mrt4, active compounds read low 1.02 | S. cerevisiae deletion strains, locus YKL068W, active compounds read low 1 | S. cerevisiae deletion strains, locus YKL085W, strain MDH1 (second series), active compounds read low 1 | S. cerevisiae deletion strains, locus YKL085W, strain MDH1, active compounds read low 1 | S. cerevisiae deletion strains, locus YKL160W, strain elf1, active compounds read low 1.01 | S. cerevisiae deletion strains, locus YKL190W, strain CNB1, active compounds read low 0.997 | S. cerevisiae deletion strains, locus YKR001C, strain vps1, active compounds read low 1.02 | S. cerevisiae deletion strains, locus YKR026C, strain gcn3, active compounds read low 1.02 | S. cerevisiae deletion strains, locus YKR091W, strain srl3, active compounds read low 1.02 | S. cerevisiae deletion strains, locus YLL001W, strain dnm1, active compounds read low 1.02 | S. cerevisiae deletion strains, locus YLL026W, active compounds read low 1 | S. cerevisiae deletion strains, locus YLL041C, strain sdh2, active compounds read low 0.968 | S. cerevisiae deletion strains, locus YLR027C, strain aat2, active compounds read low 0.991 | S. cerevisiae deletion strains, locus YLR039C, strain RIC1, active compounds read low 1.02 | S. cerevisiae deletion strains, locus YLR058C, strain SHM2, active compounds read low 0.998 | S. cerevisiae deletion strains, locus YLR102C, strain apc9, active compounds read low 1.01 | S. cerevisiae deletion strains, locus YLR113W, strain HOG1, active compounds read low 1 | S. cerevisiae deletion strains, locus YLR221C, strain rsa3, active compounds read low 1.01 | S. cerevisiae deletion strains, locus YLR258W, strain gsy2, active compounds read low 1 | S. cerevisiae deletion strains, locus YLR262C, strain YPT6 (second series), active compounds read low 1.05 | S. cerevisiae deletion strains, locus YLR262C, strain YPT6, active compounds read low 0.997 | S. cerevisiae deletion strains, locus YLR268W, strain sec22, active compounds read low 1.06 | S. cerevisiae deletion strains, locus YLR320W, strain mms22, active compounds read low 0.99 | S. cerevisiae deletion strains, locus YLR330W, strain CHS5, active compounds read low 1 | S. cerevisiae deletion strains, locus YLR342W, strain FKS1 (second series), active compounds read low 1.02 | S. cerevisiae deletion strains, locus YLR342W, strain FKS1, active compounds read low 1.03 | S. cerevisiae deletion strains, locus YLR357W, strain rsc2, active compounds read low 1.05 | S. cerevisiae deletion strains, locus YLR370C, strain arc18, active compounds read low 0.987 | S. cerevisiae deletion strains, locus YLR371W, strain rom2, active compounds read low 1.02 | S. cerevisiae deletion strains, locus YLR384C, strain iki3, active compounds read low 0.996 | S. cerevisiae deletion strains, locus YLR418C, strain cdc73, active compounds read low 1.02 | S. cerevisiae deletion strains, locus YML016C, strain PPZ1, active compounds read low 1 | S. cerevisiae deletion strains, locus YML032C, strain rad52, active compounds read low 1.02 | S. cerevisiae deletion strains, locus YML120C, strain ndi1, active compounds read low 0.999 | S. cerevisiae deletion strains, locus YML124C, strain tub3, active compounds read low 1.01 | S. cerevisiae deletion strains, locus YMR058W, strain fet3, active compounds read low 1.04 | S. cerevisiae deletion strains, locus YMR078C, strain ctf18, active compounds read low 1.02 | S. cerevisiae deletion strains, locus YMR125W, strain sto1, active compounds read low 1.03 | S. cerevisiae deletion strains, locus YMR129W, active compounds read low 0.988 | S. cerevisiae deletion strains, locus YMR205C, strain PFK2, active compounds read low 0.98 | S. cerevisiae deletion strains, locus YMR223W, strain ubp8, active compounds read low 0.98 | S. cerevisiae deletion strains, locus YMR231W, strain pep5, active compounds read low 1.02 | S. cerevisiae deletion strains, locus YMR263W, strain SAP30, active compounds read low 0.995 | S. cerevisiae deletion strains, locus YMR307W, strain GAS1, active compounds read low 0.994 and 0.99 | S. cerevisiae deletion strains, locus YNL067W, strain RPL9B, active compounds read low 0.99 | S. cerevisiae deletion strains, locus YNL071W, strain lat1, active compounds read low 1.02 | S. cerevisiae deletion strains, locus YNL128W, strain TEP1, active compounds read low 1.01 and 0.994 | S. cerevisiae deletion strains, locus YNL153C, strain GIM3, active compounds read low 1.15 | S. cerevisiae deletion strains, locus YNL175C, strain NOP13, active compounds read low 1.01 | S. cerevisiae deletion strains, locus YNL183C, strain NPR1, active compounds read low 0.944 | S. cerevisiae deletion strains, locus YNL197C, strain WHI3, active compounds read low 1.01 | S. cerevisiae deletion strains, locus YNL209W, strain ssb2, active compounds read low 1.02 | S. cerevisiae deletion strains, locus YNL224C, strain SQS1, active compounds read low 1.04 | S. cerevisiae deletion strains, locus YNL233W, strain BNI4, active compounds read low 0.996 | S. cerevisiae deletion strains, locus YNL248C, strain rpa49, active compounds read low 1.03 | S. cerevisiae deletion strains, locus YNL250W, strain rad50, active compounds read low 1.01 | S. cerevisiae deletion strains, locus YNL271C, strain bni1, active compounds read low 1.02 | S. cerevisiae deletion strains, locus YNL298W, strain CLA4, active compounds read low 1.03 | S. cerevisiae deletion strains, locus YNL307C, strain MCK1, active compounds read low 1.03 | S. cerevisiae deletion strains, locus YNL322C, strain KRE1 (second series), active compounds read low 1.03 | S. cerevisiae deletion strains, locus YNR049C, strain mso1, active compounds read low 0.961 | S. cerevisiae deletion strains, locus YNR052C, strain pop2, active compounds read low 1.03 | S. cerevisiae deletion strains, locus YOL006C, strain TOP1, active compounds read low 1 | S. cerevisiae deletion strains, locus YOL012C, strain htz1 0.939 | S. cerevisiae deletion strains, locus YOL147C, strain pex11, active compounds read low 1.02 | S. cerevisiae deletion strains, locus YOR001W, strain rrp6, active compounds read low 1.01 | S. cerevisiae deletion strains, locus YOR061W, strain CKA2, active compounds read low 1 | S. cerevisiae deletion strains, locus YOR069W, strain VPS5, active compounds read low 1 | S. cerevisiae deletion strains, locus YOR070C, strain gyp1, active compounds read low 1.01 | S. cerevisiae deletion strains, locus YOR080W, strain dia2, active compounds read low 1.02 | S. cerevisiae deletion strains, locus YOR083W, strain WHI5 (second series), active compounds read low 1.01 | S. cerevisiae deletion strains, locus YOR083W, strain WHI5, active compounds read low 1 | S. cerevisiae deletion strains, locus YOR106W, strain vam3, active compounds read low 0.996 | S. cerevisiae deletion strains, locus YOR136W, strain idh2, active compounds read low 1.01 | S. cerevisiae deletion strains, locus YOR144C, strain elg1, active compounds read low 1.01 | S. cerevisiae deletion strains, locus YOR184W, strain ser1, active compounds read low 1.01 | S. cerevisiae deletion strains, locus YOR231W, strain MKK1, active compounds read low 0.997 | S. cerevisiae deletion strains, locus YOR265W, strain rbl2, active compounds read low 1.01 | S. cerevisiae deletion strains, locus YOR270C, strain vph1, active compounds read low 1.06 | S. cerevisiae deletion strains, locus YOR290C, strain snf2, active compounds read low 0.999 | S. cerevisiae deletion strains, locus YOR316C, strain cot1, active compounds read low 1.02 | S. cerevisiae deletion strains, locus YPL051W, strain arl3, active compounds read low 1.02 | S. cerevisiae deletion strains, locus YPL078C, strain atp4, active compounds read low 1.05 | S. cerevisiae deletion strains, locus YPL106C, strain sse1, active compounds read low 1.07 | S. cerevisiae deletion strains, locus YPL240C, strain hsp82, active compounds read low 0.979 | S. cerevisiae deletion strains, locus YPL256C, strain CLN2, active compounds read low 0.939 | S. cerevisiae deletion strains, locus YPR119W, strain clb2, active compounds read low 1.02 | S. cerevisiae deletion strains, locus YPR141C, strain kar3, active compounds read low 1 | S. cerevisiae deletion strains, locus YPR163C, strain tif3, active compounds read low 1.02 | S. cerevisiae deletion strains, locus YPR167C, strain met16, active compounds read low 1.02 | S. cerevisiae deletion strains, strain wtn01, active compounds read low 1.02 | S. cerevisiae strains, strain wild type, active compounds read low 0.998
